# The supplement of paper PMC4166925
# ± gives the standard deviation of the averaged measurements. In all, about 33,000 sequences were measured (“E-score (dimensionless, -0.5 to 0.5)”: median about -0.049, highest 2% from about 0.37 on). Many of the other results were omitted from the sample, so the highest values are more common in it than they were.
# Test system: T1, PmTbr T-box DNA-binding domain (GST fusion)
# T1 sequence: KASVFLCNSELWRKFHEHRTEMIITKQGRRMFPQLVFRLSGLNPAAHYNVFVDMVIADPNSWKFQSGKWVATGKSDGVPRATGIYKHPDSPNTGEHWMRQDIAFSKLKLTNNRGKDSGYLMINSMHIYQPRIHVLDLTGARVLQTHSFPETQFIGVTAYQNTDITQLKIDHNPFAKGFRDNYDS
# Experiment: PBM E-score of 8-mer (E-score (dimensionless, -0.5 to 0.5)); Tbr is Tbrain of the sea star Patiria miniata (Pm) or the sea urchin Strongylocentrotus purpuratus (Sp); higher = stronger binding preference
# Details: the construct has about 5 more residues each side
# Description: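 Universal protein-binding microarray (Agilent AMADID 016060, 60-bp probes with a 35-bp variable region) incubated with 200 nM GST-fused Patiria miniata Tbr T-box DNA-binding domain (residues 272-466) in PBS pH 7.5. Scored for every ungapped 8-mer (given with its reverse complement) by the Universal PBM Analysis Suite as E-score (modified Wilcoxon-Mann-Whitney enrichment, range -0.5 to 0.5; >0.45 counts as bound) and Z-score of median probe intensity. Two replicate arrays (datasets 1 and 2).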
# 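Also: 200 nM protein in PBS on universal arrays averaged over duplicate arrays.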
row,Sequence,PBM E-score of 8-mer
1,ACAACACA,0.347 ± 0.033
2,ATTCGCGC,0.39 ± 0.021
3,ATTAGCAC,0.417 ± 0.016
4,AGGTGCAA,0.4484 ± 0.0012
5,AAGCGATG,-0.00845 ± 0.0036
6,CGCACCAA,0.251 ± 0.04
7,GTGCGACA,0.412 ± 0.021
8,TCGTGAAA,0.279 ± 0.018
9,CACGTGAC,0.315 ± 0.0075
10,GACTTCTC,0.148 ± 0.065
11,AGCGTGAT,0.207 ± 0.025
12,GACCACCA,-0.142 ± 0.031
13,GCCACCCC,0.208 ± 0.0084
14,CATCAAGA,-0.245 ± 0.022
15,ATGAGGTA,-0.093 ± 0.027
16,CTTTATGA,-0.00777 ± 0.018
17,CGTGTGAG,0.363 ± 0.013
18,AAAGTGTT,0.429 ± 0.014
19,CGCGTCAA,0.308 ± 0.0074
20,CCACATTA,0.126 ± 0.0023
21,CCCTCTGC,0.0209 ± 0.072
22,CCACCTGA,0.172 ± 0.044

row,Sequence,PBM E-score of 8-mer
1,AGTGCGAC,0.37 ± 0.012
2,GGTCGCAA,0.205 ± 0.0044
3,ATCAGAAT,-0.106 ± 0.065
4,AATCTTTA,-0.0517 ± 0.059
5,GAATTGTC,0.184 ± 0.0043
6,GAACGACA,0.106 ± 0.025
7,ATTTCGCG,0.4125 ± 0.00097
8,AAGGGGCC,-0.0989 ± 0.015
9,GTGTGTCA,0.348 ± 0.02
10,CCACAACA,0.203 ± 0.049
11,AGCACCGC,0.0529 ± 0.038
12,GCTGTTGA,0.0473 ± 0.023
13,TGATCACA,0.20944 ± 9.2e-05
14,AAAAGTGG,0.107 ± 0.0099
15,TAGTGTCA,0.395 ± 0.027
16,CACGACAC,0.314 ± 0.0061
17,ACCAACGA,0.0332 ± 0.14
18,AATGCTGG,-0.209 ± 0.026
19,AGGTGCCG,0.439 ± 0.0092
20,CAATCGCC,-0.0698 ± 0.068
21,GTTGCGAA,0.389 ± 0.015
22,CGGTGTGA,0.451 ± 0.0064

row,Sequence,PBM E-score of 8-mer
1,GTCGACAA,0.295 ± 0.022
2,AATTCGCT,0.00911 ± 0.0077
3,CTCCTAGC,0.0648 ± 0.041
4,CGAAATTC,0.0215 ± 0.011
5,ATGGCAGA,-0.0257 ± 0.063
6,AGCGCGAA,0.392 ± 0.014
7,CTTGGGGA,-0.196 ± 0.039
8,GGGTGTAC,-0.0259 ± 0.052
9,GACGTCTC,-0.235 ± 0.013
10,AATGAGGG,-0.21 ± 0.035
11,GAGTGAAA,0.16 ± 0.1
12,ATTGGGTC,-0.0189 ± 0.031
13,CACCTGGG,0.361 ± 0.029
14,ATGACCAG,-0.119 ± 0.011
15,AACACGTG,0.38 ± 0.016
16,AGTGTTAC,0.3946 ± 0.0021
17,ACTCGCGC,0.29 ± 0.014
18,ACACGTGG,0.307 ± 0.022
19,GTAGTGCA,-0.21 ± 0.062
20,CTTAGCAA,0.0581 ± 0.031
21,AACACGAT,0.291 ± 0.018
22,GCACTTCC,0.365 ± 0.021

row,Sequence,PBM E-score of 8-mer
1,GTACAGCA,-0.0813 ± 0.032
2,ACACACCC,0.327 ± 0.015
3,AGCAACAT,-0.000465 ± 0.079
4,AGACCTGA,-0.102 ± 0.055
5,CTTTTAGC,0.22 ± 0.074
6,AGACCTAT,-0.2143 ± 0.00038
7,AAACTTGC,0.122 ± 0.029
8,GCAACACA,0.311 ± 0.0054
9,CAGTGTGG,0.249 ± 0.013
10,AAGTGTAG,0.147 ± 0.012
11,ATTGTCAG,0.134 ± 0.026
12,CGACACGA,0.183 ± 0.071
13,GATTTGGC,0.249 ± 0.01
14,TCTTGGCA,0.0497 ± 0.1
15,CTGTGAAA,0.384 ± 0.0085
16,GAGTGAGA,0.334 ± 0.017
17,GTCAACAC,0.427 ± 0.012
18,GGCGCGCA,0.0945 ± 0.0047
19,GGTGTTAC,0.4752 ± 0.00012
20,ACTTCACA,0.336 ± 0.011
21,CGCGAACG,0.375 ± 0.017
22,ACTCAAAT,-0.125 ± 0.039

row,Sequence,PBM E-score of 8-mer
1,CCGCCCGA,0.0216 ± 0.052
2,CTGGGACA,-0.223 ± 0.073
3,CAAGGTGG,0.323 ± 0.03
4,CCAACACG,0.274 ± 0.0077
5,CTGTGATA,0.2528 ± 0.0022
6,GACTACCA,-0.0358 ± 0.082
7,CGGTGTTC,-0.0289 ± 0.062
8,CAGCCAGA,-0.0394 ± 0.019
9,TCACAACA,0.384 ± 0.00069
10,AAGAATGT,-0.0657 ± 0.011
11,CGAATGGC,0.0367 ± 0.0062
12,AACACTAG,0.275 ± 0.056
13,AACCTATG,-0.141 ± 0.019
14,CTTCCACA,0.151 ± 0.069
15,GACGCGAA,0.126 ± 0.066
16,TATGAGAA,-0.274 ± 0.048
17,TAGCTCAA,-0.184 ± 0.04
18,CTCTCACA,0.3481 ± 0.0026
19,CTTTGTGA,0.028 ± 0.0037
20,AAGCGCGC,0.106 ± 0.015
21,AGTGTTCC,0.0364 ± 0.038
22,GGTCGCAC,0.373 ± 0.018
